# According to the supplement of paper PMC11150407:
# In all, about 3,000 compounds went through this assay and about 45 (2%) showed an effect of 50% or more. What follows is part of a selection rich in strong results, with near analogues and random picks from the rest.
# Tested on: MOLM1 and UCSD/AML1 (averaged)
# Test: cell viability relative to DMSO control (POC); higher = less growth inhibition
# Settings: 1 µM; 72 h
# Method: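 Primary viability screen in the 3q26 EVI1-high AML cell lines MOLM1 and UCSD/AML1, compounds at 1 uM for 72 h. ATP CellTiter-Glo read-out given as percent viable over DMSO control (POC), averaged over duplicates. This mapping covers the TimTec NDL-3000 natural derivative library, whose compounds are identified by TimTec catalogue codes (ST...).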
row,Structure (SMILES),cell viability [%]
1,CC(C)C(=O)NCC(=O)NCC(=O)O,98.8
2,CCc1ccc2oc(=O)cc(CN3CCN(Cc4nc(-c5ccc(C)cc5)oc4C)CC3)c2c1,96.3
3,Cc1cccc(NC(=O)CSc2nc3c(=O)[nH]cnc3n2C)c1C,95.1
4,CCOC(=O)c1sc(NC(=O)/C=C/c2ccccc2)c(C(=O)OCC)c1C,96
5,O=c1ccoc2ccccc12,93.1
6,COc1cc(C(=O)NCc2ccc3c(c2)OCO3)c(Br)c(OC)c1OC,105
7,Cc1ccc(/C=C2\Oc3cc(O)ccc3C2=O)cc1,98.7
8,CCn1c2ccccc2c2cc(/C=N/NC(=O)c3cc(OC)c(OC)c(OC)c3)ccc21,10.7
9,CCOc1ccc(/C=C2/Oc3ccc(C(=O)OC)cc3C2=O)cc1OCC,96.6
10,Cc1ccc2[nH]c(C)c(CCNS(=O)(=O)c3ccc4c(c3)OCCO4)c2c1,99.4
11,CCOC(=O)c1ccc2[nH]c(=O)c(C)c(O)c2c1,108
12,CCOC(=O)c1ccc2[nH]c(=O)c(Cc3ccccc3)c(O)c2c1,97.9
13,COc1cc(C(=O)Nc2ccccc2C(=O)NCc2ccccc2)cc(OC)c1OC,85.2
14,COC(=O)c1ccc2c(c1)C(=O)/C(=C/c1ccc(O)c(OC)c1)O2,84.6
15,COc1cc(/C=N/NC(=O)CCC(=O)Nc2ccccc2C)cc(OC)c1OC,91.6
16,COc1cc(C(=O)Nc2ccc(CN3CCCC3)cc2)cc(OC)c1OC,87.4
17,CCOC(=O)CSc1nc2c(c(=O)[nH]c(=O)n2C)n1Cc1cccc(C)c1,100
18,Cc1ccc2oc(-c3ccccc3C)cc(=O)c2c1,21.6
19,CCOc1cc(/C=C2\Oc3ccc(C(=O)OC)cc3C2=O)ccc1O,16.8
20,CN(C)c1ccc2cc3ccc(=[N+](C)C)cc-3oc2c1,3.15
21,Cc1cc2c(c(O)c1-c1c(C)cc3c(c1O)/C(=C/Nc1c(C)n(C)n(-c4ccccc4)c1=O)C(=O)C(O)=C3C(C)C)/C(=C/Nc1c(C)n(C)n(-c3ccccc3)c1=O)C(=O)C(O)=C2C(C)C,84.6

row,Structure (SMILES),cell viability [%]
1,CCN(CC)c1ccc2cc(-c3ccc(OC)cc3)c(=O)oc2c1,88.7
2,CCCCc1ccc(NC(=O)c2cc(OC)c(OC)c(OC)c2)cc1,49.6
3,CCN(CC)CCC(=O)c1ccc(OC)c(OC)c1,98.6
4,COC(=O)c1cc(O)cc(O)c1,104
5,COc1cc(C(=O)Nc2ccc(C(=O)NCc3ccccc3)cc2)cc(OC)c1OC,87
6,COc1ccc(/C=C/C(=O)c2ccccc2)cc1COc1ccc([N+](=O)[O-])cc1,101
7,C=C(C)C1CCC2(C)CCC3(C)C(CCC4C5(C)CCC(OC(C)=O)C(C)(C)C5CCC43C)C12 (stereo not drawn),102
8,COc1cc(C(=O)N2CCOCC2)cc(OC)c1OC,98.2
9,COC(=O)c1c(C)n(CCOc2ccc(F)cc2)c2ccc(O)cc12,96.9
10,O=C(c1ccccc1)N1CCN(CC(O)Cn2c3ccccc3c3ccccc32)CC1 (stereo not drawn),99.4
11,COC(=O)C1=C(C)NC(SCC(=O)c2ccc3c(c2)OCO3)=C(C#N)C1c1cccs1 (stereo not drawn),95.7
12,Cc1ccc(C(=O)N2N=C(c3c(-c4ccccc4)c4cc(Br)ccc4[nH]c3=O)CC2c2ccccc2)cc1 (stereo not drawn),100
13,Cc1ccc(-n2c(SCc3cn4ccccc4n3)nc3c(=O)[nH]cnc32)cc1,98.3
14,Cc1ccc2c(CN3CCN(C(=O)OC(C)(C)C)CC3)cc(=O)oc2c1,14.9
15,COc1cc(C(=O)Nc2ccc(C(F)(F)F)cc2)cc(OC)c1OC,93.8
16,O=C(/C=C/c1ccc([N+](=O)[O-])cc1)NCc1ccc2c(c1)OCO2,97
17,COc1cc(C2C(C#N)=C(N)Oc3cc(N)ccc32)cc(OC)c1OC (stereo not drawn),13.5
18,CC(C)(C)c1ccc(C(=O)NCC(=O)O)cc1,95.9
19,O=C(/C=C/c1ccc2c(c1)OCO2)c1ccc2c(c1)OCCO2,104
20,Cc1[nH]c2ccccc2c1CCNC(=O)c1ccc(=O)[nH]c1,96.3
21,O=c1cc(-c2ccccc2Cl)oc2c(Br)cc(Cl)cc12,112

row,Structure (SMILES),cell viability [%]
1,Cc1ccc(NC(=O)CSc2nc3c(=O)[nH]cnc3n2CC2CCCO2)c(Cl)c1 (stereo not drawn),98.7
2,COc1cc(C(=O)Nc2ccccc2NC(=O)c2cc(OC)c(OC)c(OC)c2)cc(OC)c1OC,95.9
3,CCC1C/C(=C\c2ccc(OC)cc2)C(=O)/C(=C/c2ccc(OC)cc2)C1 (stereo not drawn),12.8
4,COc1cc(C(=O)Nc2ccc3c(c2)ncn3C)cc(OC)c1OC,19
5,COc1cccc(NC(=O)Cn2c(=O)cc(C(=O)N3CCCC3)c3ccccc32)c1,102
6,COc1cc(OC)c(C(=O)/C=C/c2ccccc2)c(OC)c1,33
7,O=C(/C=C/c1cccc(Cl)c1)c1ccc(OC(=O)c2cccc([N+](=O)[O-])c2)cc1,102
8,COc1ccc(C(=O)CC2(O)C(=O)N(Cc3cccc4ccccc34)c3ccccc32)cc1OC (stereo not drawn),97.5
9,COc1ccc(/C=C/C(=O)c2ccccc2)cc1COc1ccc(NC(C)=O)cc1,40
10,Cc1ccc2oc(-c3ccc(Cl)cc3)cc(=O)c2c1,85.9
11,CC(NC(=O)c1ccccc1)C(=O)O (stereo not drawn),99.5
12,O=C(O)/C=C/c1ccc(Cl)c(Cl)c1,97.8
13,COc1cc(C2C(C#N)=C(N)Oc3n[nH]c(C)c32)ccc1O (stereo not drawn),110
14,O=C(/C=C/c1ccc(Cl)cc1Cl)c1ccc(Br)cc1,108
15,Cc1cc2oc(=O)cc(O)c2cc1C,95.7
16,O=C(/C=C/c1ccc(NC(=O)c2cc(NC(=O)C(c3ccccc3)c3ccccc3)cc(NC(=O)C(c3ccccc3)c3ccccc3)c2)cc1)c1ccccc1,94.6
17,CCN(CC)c1ccc2cc(-c3ccccc3)c(=O)oc2c1,96.9
18,COCCN1C(=O)/C(=C\c2cc(OC)c(OC)c(OC)c2)C(C(=O)OC)=C1C,101
19,COc1ccc(-c2nnc(SCc3nc4ccccc4[nH]3)o2)cc1OC,95.3
20,CC(=O)/C=C(\C)NC(C)C(=O)O (stereo not drawn),102
21,COc1ccc(Nc2nc(N)c(C(=O)c3ccc(OC)c(OC)c3)s2)cc1,15.4
